Compound activity as filed in PubChem.
GRP78 ERSR act: qHTS for Inducers of the Endoplasmic Reticulum Stress Response (ERSR) in Human Glioma: qHTS | U87-MG GRP78 promoter luciferase reporter, 16 h | Potency, µM, for the others: top-dose activation, actives largely listed as activators | 420,000 compounds, 0.02% hits | AID 602332, 2012; note: series mostly up to about 76 µM; % of control where 0% means no effect; nearly all actives have a fitted effect of over 35% in size
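ERSR induction read as luciferase luminescence (Bright-Glo, 10 min at room temperature) in stably transfected human U87-MG glioma cells exposed to compounds for 16 h, using GRP78 as sensor.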
Mito fusion yeast: qHTS Assay for Small Molecule Inhibitors of Mitochondrial Division or Activators of Mitochondrial Fusion; Potency, µM (titrated, usually from 46.1 µM), for the others: top-dose growth rescue (activation), hits mostly activators; 320,000 compounds, 0.23% hits; S. cerevisiae fusion-defective mutant growth rescue, CellTiterGlo 48 h; AID 485298, 2010; note: % of control where 0% means no effect; nearly all actives have a fitted effect of over 45% in size
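Read-out: ATP-based luminescence (CellTiterGlo, 10 min ambient) reporting growth of fusion-defective ts yeast after 48 hours at 37C on glycerol/ethanol YPEG medium in the presence of compound.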
aSyn yeast inh: qHTS of alpha-syn Inhibitors | AID 652106, 2013 | 370,000 compounds, 0.14% hits | Potency, µM (doses to about 46.1 µM), without a hit: at the highest dose growth rescue (activation), most hits filed as activators | Yeast expressing alpha-synuclein, growth rescue, BacTiter-Glo, 24 h; note: % of control where 0% means no effect; nearly all actives have a fitted effect of over 65% in size
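Readout is rescue of growth in alpha-synuclein-expressing yeast, so inhibitors of toxicity appear as activators. Growth after 24 hr at 30 deg C in galactose medium is quantified by luminescence.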
A-T KAP1 phos: qHTS Assay for Identifying a Potential Treatment of Ataxia-Telangiectasia | F2112 A-T fibroblasts, KAP-1 phosphorylation AlphaLISA; neocarzinostatin DNA damage 30 min before lysis | Potency, µM (doses to about 57.5 µM), without a hit: at the highest dose activation, most hits filed as activators | 320,000 compounds, 0.19% hits; note: % of control where 0% means no effect; nearly all actives have a fitted effect of over 45% in size
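ATM-like activity read as KAP-1 phosphorylation via AlphaLISA donor/acceptor antibody pairs after lysis and 6 hr at 25C. Cells were ATM-null patient fibroblasts (F2112, hTERT), dosed 60 min, then exposed to the DSB inducer NCS for 30 min.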
Abeta yeast res: qHTS for compounds that reverse cellular toxicity of Amyloid beta (A-beta) peptide in yeast: Primary Screen; 410,000 compounds, 0.063% hits; Potency, µM (doses to about 46.1 µM), usual class: activators; yeast expressing A-beta42, growth rescue, OD600, 48 h; response scale: 0% DMSO, 100% iron-clioquinol control; note: nearly all actives have a fitted effect of over 55% in size
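Yeast A-beta toxicity model in growth medium with pinned compounds, 48 h at 30 C; growth read as absorbance at 600 nm. Normalized to FeCl3/clioquinol equimolar mix (positive) and DMSO (negative).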
TDP43 rescue: qHTS of TDP-43 Inhibitors; 410,000 compounds, 1.8% hits; TDP-43 expressing yeast growth rescue, BacTiter-Glo, 24 h; Potency, µM (series often up to 46.1 µM), without a hit: at the top dose growth rescue (activation), hits mostly activators; note: % of control where 0% means no effect; nearly all actives have a fitted effect of over 50% in size
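Galactose-induced TDP-43 yeast, OD600=0.02, compound pinned; 24 hr, 30 deg C; BacTiter-Glo luminescence for growth. Inhibitors of TDP-43 toxicity read as activators.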
Active calls of the source: *; i = inactive; ? = inconclusive; · = not tested or not shown. Compounds with a hit are over-represented: about 2.1% of the library has one in this group of screens. Calls come from the whole dose curve; as a rule, active = well fitted curve in the direction sought with a large enough effect; inconclusive = small, poorly fitted or top-dose-only effect, or another doubt; inactive = no such curve, though single readings can be large; an effect the other way counts as inactive or inconclusive. Potency is the fitted concentration of half-maximal effect.

SMILES | GRP78 ERSR act | Mito fusion yeast | aSyn yeast inh | A-T KAP1 phos | Abeta yeast res | TDP43 rescue
COc1cc(OC)cc(-c2sc3ccc(OC)cc3c2C#CCO)c1 | 1% | · | 8% | 22% | i | ?
COc1ccc(-c2csc(C(O)c3ccc(F)c(F)c3)n2)cn1 (stereo unspecified) | -4% | · | ? | · | ? | 22µM*
CCc1ccc2nc(N(Cc3cccnc3)C(=O)c3ccc(C#N)cc3)sc2c1 | -2% | · | · | · | i | 1.8µM*
CC(=O)Nc1ccc(-c2csc(Nc3ccc(Cl)cn3)n2)cc1 | 6% | -29% | -17% | 2% | i | 9%
O=C(O)/C=C/c1cnn(-c2ccccc2)c1 | -16% | -1% | 0% | 1% | i | 35µM*
Cc1nc(-c2ccc(S(=O)(=O)Nc3cc(Cl)ccc3C)cc2)co1 | -5% | · | ? | · | i | 22µM*
c1ccc(C[n+]2csc3ccccc32)cc1 | 1% | 4% | -13% | -5% | i | ?
O=Nc1ccc2oc(=O)ccc2c1 | -12% | -54% | -61% | · | · | ·
Cc1cc(Cl)ccc1-c1nc(NC(C)C)nc2ccsc12 | -4% | · | ? | · | i | 35µM*
CCOC(=O)c1sc(Nc2ccc(Br)cc2)nc1C | 3% | -3% | 0% | 6% | i | 16µM*
COc1ccc(C2c3ccc(O)cc3Oc3ncn(CCCO)c(=N)c32)cc1 (stereo unspecified) | -3% | -2% | -2% | 25µM* | i | -21%
Cc1cc(C)cc(NC(=S)NCc2ccc3[nH]c4c(c3c2)CCCC4)c1 | -2% | ? | 5% | -2% | ? | 20%
CC(=O)c1ccc(NC(=O)CN2CCN(c3ncccn3)CC2)cc1 | -2% | -7% | -11% | -4% | i | -2%
Cc1ccc(C(=O)Nc2ccc(S(=O)(=O)O)c3cc(S(=O)(=O)O)cc(S(=O)(=O)O)c23)cc1NC(=O)c1cccc(NC(=O)Nc2cccc(C(=O)Nc3cc(C(=O)Nc4ccc(S(=O)(=O)O)c5cc(S(=O)(=O)O)cc(S(=O)(=O)O)c45)ccc3C)c2)c1 | -1% | 16µM* | -9% | · | · | ·
O=C(CCC(=O)N1CCN(c2ccccc2F)CC1)N1CCN(c2ccc(F)cc2)CC1 | 0% | 3% | 6% | 4% | i | ?
COc1cc2nc(N(C)C)c(CNCc3nonc3C)cc2c(OC)c1OC | -6% | · | · | · | · | ·
COc1ccc(NC(=O)c2sccc2OS(=O)(=O)N(C)C)cc1 | 7% | -1% | 2% | -1% | i | -8%
COc1ccc(OC)c(NC(=O)Nc2c(O)ccc3ccccc23)c1 | -3% | · | 0% | · | i | 17%
O=C(CCn1c(=O)[nH]c2ccccc21)NCC1Cc2cc(Cl)cc(-c3ccncc3)c2O1 (stereo unspecified) | -3% | · | · | · | · | ·
CCOC(=O)c1sc(NCCNc2nc(C)c(C(=O)OCC)s2)nc1C | 0% | 2% | 7% | 9% | i | -25%
Cn1c(SCC2CCCO2)nnc1C1CCN(Cc2ccccc2O)CC1 (stereo unspecified) | -2% | · | · | · | · | ·
COC1=C(Nc2ccc(C)cc2)C(=O)c2ccccc2C1=O | 2% | 1% | -16% | -3% | i | 10µM*
CCOc1ccc(CCNC(=O)CCCc2nnc3n(C)c(=O)c4sccc4n23)cc1OCC | · | · | · | · | i | 7%
Cc1ccc2c(CC(=O)Nc3nc(C)cs3)coc2c1 | -4% | -15% | -12% | 6% | ? | 11µM*
COc1ccc(-c2c(C)nn3c(-c4ccccc4)cc(C)nc23)cc1 | -4% | -7% | 0% | -4% | i | 0%
CCC1CCCCN1S(=O)(=O)c1ccc2c(c1)CCN2C(=O)C1CCC1 (stereo unspecified) | -7% | -4% | 8% | -1% | i | 35µM*
O=C(Nc1nc(COc2ccccc2)cs1)c1ccccc1F | 1% | 16µM* | -5% | 0% | i | 0%
Cc1c(Cl)cccc1NC(=O)N1CCOc2ccccc21 | -5% | · | · | · | i | 13µM*
